Data as given in PubChem BioAssay AID436 (Emory University Molecular Libraries Screening Center, 2006).
The campaign covered roughly 72,000 compounds. About 350 (0.49%) were called active.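 How the source made its calls: active means activity remaining at or below 50% of control, provided the compound also passes the data quality filters; inactive means the rest, including low values that fail the filters.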 The sample as a whole holds a higher share of actives than the screen did.

Each molecule was assayed against Ubiquitin carboxyl-terminal hydrolase BAP1 (Homo sapiens) (UniProt Q92560) (assay: inhibitors of BAP1 deubiquitinase, primary screen, biochemical, Ub-AMC fluorescence, kinetic (AID 436;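 further: 100% = DMSO wells rate and 0% = substrate alone blank rate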)). Settings: recombinant BAP1, Ub-AMC hydrolysis fluorescence kinetic; at 20 µM; hits give low values.
Sequence of Ubiquitin carboxyl-terminal hydrolase BAP1 (Homo sapiens) (Q92560 whole entry, looked up): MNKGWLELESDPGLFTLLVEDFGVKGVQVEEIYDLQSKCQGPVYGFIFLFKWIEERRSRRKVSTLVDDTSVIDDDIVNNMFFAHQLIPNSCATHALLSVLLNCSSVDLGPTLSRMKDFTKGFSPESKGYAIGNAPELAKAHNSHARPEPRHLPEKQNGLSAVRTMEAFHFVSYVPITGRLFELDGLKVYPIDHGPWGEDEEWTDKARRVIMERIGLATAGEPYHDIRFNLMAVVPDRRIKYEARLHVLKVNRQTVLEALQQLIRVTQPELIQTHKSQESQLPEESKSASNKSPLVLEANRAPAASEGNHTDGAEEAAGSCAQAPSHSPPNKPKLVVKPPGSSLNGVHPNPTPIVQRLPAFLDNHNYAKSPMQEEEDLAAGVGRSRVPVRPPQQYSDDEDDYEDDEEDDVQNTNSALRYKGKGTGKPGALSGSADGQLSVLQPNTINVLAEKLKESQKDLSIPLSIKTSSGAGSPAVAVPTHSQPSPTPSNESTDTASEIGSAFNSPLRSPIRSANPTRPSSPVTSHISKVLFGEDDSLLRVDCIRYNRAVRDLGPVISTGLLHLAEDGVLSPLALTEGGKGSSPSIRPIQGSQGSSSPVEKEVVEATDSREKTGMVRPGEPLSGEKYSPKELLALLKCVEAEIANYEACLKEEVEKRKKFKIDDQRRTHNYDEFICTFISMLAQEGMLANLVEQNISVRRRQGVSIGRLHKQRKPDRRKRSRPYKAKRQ

Question: For `CCOc1ccc(Nc2cc(C)nc3ncnn23)cc1`, which activity remaining (% of control) is on record?
Answer: 112% (inactive)

Question: How did the activity remaining (% of control) turn out when `CCOC(=O)c1sc(NC(=O)c2cc(Cl)ccc2[N+](=O)[O-])nc1C` was run?
Answer: 56.8% (inactive)

Question: `O=C1CSC(c2ccc([N+](=O)[O-])cc2)N1c1ccc(Br)cc1` (stereo not given) was tested. Which activity remaining (% of control) did it give?
Answer: 83.1% (inactive)

Question: Which activity remaining (% of control) does the source give for `COc1ccc(NC(=O)c2cc3ccccc3oc2=O)cc1Cl` here?
Answer: 75.5% (inactive)

Question: Which activity remaining (% of control) does the source give for `COc1ccc(C(=O)Nc2c[nH]c(=O)[nH]c2=O)cc1OC` here?
Answer: 54.8% (inactive)

Question: How did the activity remaining (% of control) turn out when `Cn1c(SCC(=O)c2ccc(Cl)cc2)nc2c1c(=O)[nH]c(=O)n2C` was run?
Answer: 112% (inactive)

Question: How did the activity remaining (% of control) turn out when `Cc1ccc(S(=O)(=O)NCCN=Cc2ccc3c(c2)OCO3)cc1` was run?
Answer: 99.1% (inactive)

Question: How did the activity remaining (% of control) turn out when `O=C1c2ccccc2-c2onc3c(N4CCCC4)ccc1c23` was run?
Answer: 60.4% (inactive)

Question: With `CC(=O)NC12CC3CC(C1)CC(c1ccc([N+](=O)[O-])cc1)(C3)C2` as the molecule, how does the activity remaining (% of control) read?
Answer: 70.3% (inactive)

Question: Which activity remaining (% of control) does the source give for `CCOC(=O)c1c(N=c2oc3ccccc3cc2C(=O)Nc2ccc(F)cc2)sc(C)c1C` here?
Answer: 63.1% (inactive)

Question: For `O=S(=O)(c1cccc(S(=O)(=O)N2CCC(n3nnc4ccccc43)CC2)c1)N1CCCCC1`, which activity remaining (% of control) is on record?
Answer: 42.6% (active)

Question: How did the activity remaining (% of control) turn out when `CC1=C(C(=O)OC(C)C)C(c2ccc(O)c([N+](=O)[O-])c2)C2=C(CCCC2=O)N1` (stereo not given) was run?
Answer: 90.5% (inactive)

Question: `Clc1ccc2[nH]c3ccccc3c2c1` was tested. Which activity remaining (% of control) did it give?
Answer: 65% (inactive)

Question: `NC(=O)c1c(NC(=O)CCCCCN2C(=O)c3ccccc3C2=O)sc2c1CCC2` was tested. Which activity remaining (% of control) did it give?
Answer: 140% (inactive)

Question: Which activity remaining (% of control) does the source give for `COC(=O)c1ccc(C(=O)Nc2cccc3c2C(=O)c2ccccc2C3=O)cc1` here?
Answer: 177% (inactive)

Question: With `Cc1ccccc1C(=O)Nc1ccc(C(=O)Nc2cccc(C(F)(F)F)c2)cc1` as the molecule, how does the activity remaining (% of control) read?
Answer: 194% (inactive)

Question: `CCOc1ccc(C(=O)Nc2ccc3c(c2)oc2ccccc23)cc1` was tested. Which activity remaining (% of control) did it give?
Answer: 144% (inactive)

Question: Which activity remaining (% of control) does the source give for `COc1cccc(NC(=O)c2ccc(N(Cc3ccccc3)S(C)(=O)=O)cc2)c1` here?
Answer: 89.5% (inactive)

Question: How did the activity remaining (% of control) turn out when `Cc1c(N=Cc2cc(Br)ccc2O)c(=O)n(-c2ccccc2)n1C` was run?
Answer: 106% (inactive)

Question: For `CCC(=O)OCC1OC(n2ccc(=O)[nH]c2=O)CC1OC(=O)CC` (stereo not given), which activity remaining (% of control) is on record?
Answer: 130% (inactive)

Question: How did the activity remaining (% of control) turn out when `CCOc1ccc(C(=O)Nc2cccc(C(=O)Nc3cccc4ccccc34)c2)cc1[N+](=O)[O-]` was run?
Answer: 71.1% (inactive)

Question: Which activity remaining (% of control) does the source give for `COc1ccc(C(=O)Nc2nc3c(ccc4ccccc43)s2)c(OC)c1` here?
Answer: 480% (inactive)

Question: For `Cc1ccc2nc(NC(=O)c3ccccc3[N+](=O)[O-])sc2c1`, which activity remaining (% of control) is on record?
Answer: 91.2% (inactive)

Question: `CCN(CC)S(=O)(=O)c1ccc(C(=O)Nc2nc3c(s2)C(=O)CC(C)(C)C3)cc1` was tested. Which activity remaining (% of control) did it give?
Answer: 55.1% (inactive)

Question: How did the activity remaining (% of control) turn out when `CC1=C(C(=O)OCc2ccccc2)C(c2ccccc2I)NC(=O)N1C` (stereo not given) was run?
Answer: 104% (inactive)
